Screens as filed in PubChem BioAssay.
DAX1 inh-1 = DAX1 (NR0B1) inhibitors, primary screen, cell-based, HEK293, Gal4-DAX1, luciferase luminescence; inhibition, % at 6.75 µM; 340,000 compounds, 0.99% hits; HEK293 Gal4-DAX1 luciferase reporter; Nuclear receptor subfamily 0 group B member 1 (Homo sapiens), P51843;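 active = inhibition above the mean over all tested compounds plus 3 SD, cut at about 4.2% in these data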;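 note: inhibition shows as a rise in luminescence from relieved DAX1 repression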
Target sequence (P51843 207-470 limits assumed): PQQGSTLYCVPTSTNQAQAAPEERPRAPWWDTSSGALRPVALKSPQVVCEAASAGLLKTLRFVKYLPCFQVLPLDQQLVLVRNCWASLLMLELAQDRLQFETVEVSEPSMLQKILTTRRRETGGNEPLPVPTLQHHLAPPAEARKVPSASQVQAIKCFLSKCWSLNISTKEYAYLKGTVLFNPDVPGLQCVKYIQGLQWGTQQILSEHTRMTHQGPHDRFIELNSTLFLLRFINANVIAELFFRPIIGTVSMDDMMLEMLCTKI
hcDAF-12 act = H. contortus DAF-12 nuclear receptor activators, primary screen, cell-based, luminescence, HEK293, lit1-tk-luc reporter | activation, % at 6.8 µM | 370,000 compounds, 1.4% hits | HEK293 hcDAF-12 lit1-tk-luc reporter; 0% DMSO, 100% Δ7-dafachronic acid | AID 652067, 2013;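 active = activation above the mean of all tested compounds plus 3 SD, cut at about 5.5% in these data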
ssDAF-12 act = S. stercoralis DAF-12 nuclear receptor activators, primary screen, cell-based, luminescence, HEK293, GRIP1 co-expression, lit1-tk-luc; HEK293 ssDAF-12/GRIP1 lit1-tk-luc reporter; % of 3 µM dafachronic acid response; Nuclear hormone receptor DAF-12 (Strongyloides stercoralis); 370,000 compounds, 1% hits; activation, % at 6.8 µM;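 active = activation above the mean over all tested compounds plus 3 SD, cut at about 0.9% in these data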
DAX1 inh-2 = DAX1 (NR0B1) inhibitors on StAR promoter, primary screen, cell-based, luminescence, SF-1 (NR5A1), full-length DAX-1 | HEK293T StAR-luciferase reporter, SF-1/DAX-1 repression relief | AID 652010, 2013 | 370,000 compounds, 1.1% hits | inhibition, % at 6.8 µM;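 active = inhibition above the mean over all tested compounds plus 3 SD, cut at about 3.6% in these data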;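 note: higher inhibition means more luminescence from relief of DAX-1 repression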
hgDAF-12 ag = H. glycines DAF-12 receptor agonists, primary screen, cell-based, luminescence, HEK293, GAL4 fusion, UAS-luciferase; AID 687014, 2013; activation, % at 6.8 µM; HEK293 GAL4-hgDAF12 UAS-luciferase reporter, agonist luminescence; normalized to butyrate control; Nuclear hormone receptor DAF-12 (Heterodera glycines), GAL4 fusion; 370,000 compounds, 1.8% hits;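 active = activation above a cutoff set at the mean of all screened compounds plus 3 SD, cut at about 10% in these data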
SMARCA2 activ = SMARCA2 (BRM) function activators, primary screen, cell-based, luminescence, high throughput; activation, % at 9.1 µM; MG213 cells, MMTV-luciferase reporter, dexamethasone, overnight; 370,000 compounds, 1% hits; AID 652017, 2013; in the data active = activation above about 7.8%
Numbers stand for hits; n = inactive; x = no result given. A selection: hits, their analogues and other compounds. The true share with any hit is near 4.8%.

SMILES	DAX1 inh-1	hcDAF-12 act	ssDAF-12 act	DAX1 inh-2	hgDAF-12 ag	SMARCA2 activ
Nc1c(-c2ccccc2)cnn1-c1cccc(C(F)(F)F)c1	n	n	n	n	n	n
C=CCN(c1ccccc1OC)S(=O)(=O)c1cccc(C(=O)OCC(=O)c2c[nH]c3ccccc23)c1	n	n	n	n	n	n
COC(=O)[C@]12C[C@H](CC(=O)N3CCCCC3)C(=O)N(Cc3ccco3)C1=C[C@H](C(C)C)O[C@@H]2C1CC1	x	n	n	n	n	n
O=C(CCCCCNC(=O)N1CCn2c1nc1ccccc12)N[C@@H](Cc1ccccc1)C(=O)O	4.5	n	n	n	n	n
CC(C)Cn1nc(NC(=O)c2cccs2)c2cc3ccccc3nc21	5.5	n	n	n	n	n
O=c1c2ccccc2nc2ccc(NCc3ccco3)nn12	5.2	n	n	n	n	n
Cc1cc(N2CCOCC2)n2ncc(-c3ccc(Cl)cc3)c2n1	6.7	n	n	n	n	n
CC(C)c1ccc(C(O)Cc2nc3ccccc3n2C)cc1 (centres undefined)	4.6	n	n	n	n	n
O=C(O)c1ccc(-c2nnc(-c3ccc([N+](=O)[O-])cc3)o2)cc1	n	n	n	n	n	n
Cc1nc(NC(=O)c2cc3ccccc3o2)ccc1Br	n	n	n	n	n	n
CCN1CCCC1CNC(=O)c1cc2c(-c3cccc(OC)c3)nn(C)c2s1 (centres undefined)	n	n	n	n	n	n
Cc1ccccc1NC(=O)c1ccc2nccnc2c1	n	n	n	n	n	n
COc1ccc2c(C)cc(SCC(=O)c3ccc4c(c3)OCO4)nc2c1	n	n	3.4	n	n	n
COc1ccccc1C(=O)NC1CCCCN(Cc2cccc(C(F)(F)F)c2)C1=O (centres undefined)	x	n	n	n	19	n
O=C(Cc1ccccc1)Nc1ccc(NC(=O)C2CCCCC2)nc1	n	n	n	n	n	n
COc1ccc(C)cc1-n1nnnc1SCc1nc2ccccc2s1	n	5.9	1.2	n	n	n
CN(CC1CCOCC1)C(=O)CC1C(=O)NCCN1CC1CCCCC1 (centres undefined)	5.7	n	n	n	n	n
Cc1cccc(N2Cc3ccc(Br)cc3C2)c1	n	6.5	n	n	n	n
O=C(COC(=O)c1cccnc1Cl)c1ccc2c(c1)OCCO2	n	n	n	n	n	n
Cc1ccccc1CNC(=O)Cc1ccccc1[N+](=O)[O-]	n	n	n	n	n	n
CCOC(=O)Cc1c(C)nc2c(-c3cccc(Br)c3)cnn2c1C	n	n	n	n	n	n
CN(C)C(CNC(=O)c1cccnc1Sc1ccccc1)c1ccco1 (centres undefined)	n	n	n	n	n	n
O=C(COc1cccnc1[N+](=O)[O-])Nc1ccc2c(c1)CCC2	n	n	n	n	n	n
Cc1oncc1C(=O)Nc1ccc(C(F)(F)F)cc1	n	n	n	4.3	n	n
c1ccc(N2CCN(c3nc4cc5c(cc4s3)OCO5)CC2)cc1	n	n	n	n	n	n
SMILES	DAX1 inh-1	hcDAF-12 act	ssDAF-12 act	DAX1 inh-2	hgDAF-12 ag	SMARCA2 activ
O=C(CCNC(=O)Cn1ccc2ccccc2c1=O)NCCCN1CCN(c2ccc(F)cc2)CC1	n	n	n	n	n	n
CC[C@@H](CCC=C(C)C)C(=O)N(Cc1ccccc1)c1ccccc1	n	n	n	n	n	n
CCN(CC)Cc1c(O)ccc2c([N+](=O)[O-])c(C)n(-c3ccc(OC)cc3)c12	n	n	n	n	n	n
O=C(COC(=O)CCc1c[nH]c2ccccc12)Nc1ccc([N+](=O)[O-])cc1	5.2	n	n	n	n	n
COc1cccc(NS(=O)(=O)Cc2ccccc2)c1	n	n	n	n	n	n
CCCC(=O)Oc1ccc(-c2nccc(C(OC)OC)n2)cc1	4.3	n	n	n	n	n
O=C(CSc1nnc(NC(=O)c2ccc3c(c2)OCO3)s1)NCc1ccco1	n	5.9	n	n	13	n
CCOc1ccc(C2Oc3nc(SC)nnc3-c3ccccc3N2C(C)=O)cc1OC (centres undefined)	6.0	n	n	n	n	n
COc1ccccc1S(=O)Cc1ccc(C(=O)NC2CCCC2)o1 (centres undefined)	5.5	n	n	n	n	n
COc1ccc(-c2noc(CN(C)C(=O)c3ccoc3C)n2)cc1OC	n	n	n	n	n	n
O=C(O)c1ccccc1SCC(=O)N1CCc2ccccc21	n	n	7.6	n	n	n
CN(Cc1nc2ccccc2n1C)c1ccccc1	n	n	n	n	n	n
Cn1c(SCC(=O)NCCc2ccccc2)ncc(C(=O)Nc2ccc(F)cc2)c1=O	n	n	0.9	n	n	n
CC(=O)/C(N=Nc1ccc(C(=O)O)cc1[N+](=O)[O-])=C(\C)O	n	n	n	n	n	n
COc1ccc(C2/C=C\CN(C(=O)c3ccc(C)cc3)[C@H](Cc3ccccc3)C(=O)N2Cc2ccc(F)cc2)cc1 (some centres undefined)	n	x	x	x	x	x
CCCCc1c(-c2ccccc2OC)ncn1CCc1cccc(F)c1	x	n	n	n	n	n
C=CCc1c(C)nc2c(-c3ccccc3)cnn2c1N1CCOCC1	n	5.6	n	n	n	n
CCN1CCN(c2cc(C)c3cc(NC(=S)N4CCOCC4)ccc3n2)CC1	n	n	n	n	n	n
CSc1nsc(SCC(=O)Nc2ccc(F)cc2)n1	n	n	n	n	n	n
CC(=O)c1ccccc1NC(=O)Cn1c(=O)cnc2ccccc21	n	6.1	n	n	n	n
COc1ccc(C)c2sc(=NC(=O)c3cccc(N4C(=O)CCC4=O)c3)n(C)c12	n	n	n	n	n	n
O=S1(=O)CCN2N=C(C3CC3)SC2=N1	6.2	n	n	n	n	n
Clc1ccc(-c2cnc(Oc3ccccc3)nc2)cc1	n	n	n	n	11	n
O=C(Nc1ccccc1)OC1CC2CC1C1CCCC21 (centres undefined)	n	n	n	n	12	n
